# Measurements taken from PubChem BioAssay (NCI).
# Compounds without any hit were thinned out: in the full panel of roughly 83,000, 20% have a hit.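 Growth was measured after 48 h exposure to one concentration of compound in 96-well plates. Values under 10 count as active.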 Values without a mark were called inactive. The source made the active and inactive calls.
# Test system: COLO 205 colon
# Assay: NCI-60 one-dose screen, 48 h (100 = growth as untreated, 0 = no growth, -100 = all killed)
# Conditions: 10 µM unless noted
row,SMILES,growth
1,CN1C(=O)/C(=C/c2ccc(C(=O)Nc3ncc(Cc4ccc(Cl)cc4)s3)cc2)SC1=S,80.3%
2,CCCCCC(=O)OCC(=O)O[C@@H]1C[C@]2(C(C)C)O[C@@]1(C)[C@@H]1CC[C@@H](C)[C@H]1[C@@H]2OC(=O)/C=C/c1ccccc1,73.9%
3,CC(=O)N(N=Nc1ccccc1)c1cccc2ccccc12,91.9%
4,COc1ccc(/C=C2\C(=O)N=C3N2NC(c2cc(Br)ccc2O)C=C(C)N3c2ccccc2)cc1 (stereo not given),115%
5,CC(C)(C)[Si](C)(C)O[C@H]1C(=O)C=CN2CC=C[C@@H]12,122% [100 µM]
6,C=C1C(=O)O[C@H]2[C@H]1CC/C(COC(=O)CSCCSCC(=O)OC/C1=C/CC[C@@]3(C)O[C@H]3[C@H]3OC(=O)C(=C)[C@@H]3CC1)=C\CC[C@@]1(C)O[C@@H]21,-37.7% (active)
7,Brc1ccc2[nH]cc(-c3nonc3-c3c[nH]c4ccccc34)c2c1,36.3%
8,COc1cccc(NC(=O)Cn2cc(CN3CCN(c4ccnc5cc(Cl)ccc45)CC3)nn2)c1,112%
9,CCOc1ccc(NC(=O)CSc2oc(-c3ccccc3)nc2S(=O)(=O)c2ccc(F)cc2)cc1,93.2%
10,O=C1Nc2ccc(Br)cc2/C1=N/c1n[nH]c(=S)s1,114%
11,COc1ccc(C(=O)C2C(c3ccc(OC)cc3)CN(C)C23C(=O)Nc2ccccc23)cc1 (stereo not given),105%
12,Cc1noc(C)c1C(=O)OCc1coc2ccccc2c1=O,66.6%
13,C[C@]12CC[C@@H]3c4ccc(O)c([N+](=O)[O-])c4CC[C@H]3[C@@H]1CCC2=O,159%
14,COc1cccc([C@H]2c3[nH]c4ccccc4c3C[C@H]3C(=O)N(CCCCCCC(=O)NO)CC(=O)N23)c1,60.2%
15,CO/N=C(/C)c1ccc(NC(=O)CSc2nnc(-c3ccncc3)n2-c2ccccc2)cc1,104%

# Test system: DU-145 prostate
# Assay: as above
# Conditions: 10 µM unless noted
row,SMILES,growth
1,O=C1c2cccc3cccc(c23)C(=O)N1N1C(=O)c2cccc3c(N4CCOCC4)ccc(c23)C1=O,110%
2,CCO/C=N/C1=C(C#N)C(c2ccc(OC)cc2)c2sc3c(F)cccc3c2O1 (stereo not given),35.8%
3,Cc1ccc(CNc2ccc(Cl)cc2NCc2ccc(C)c(O)c2)cc1O,23.4%
4,O=C(c1ccc(-c2nc(CSc3nc4ccccc4s3)no2)cc1)N1CCSCC1,81.9%
5,C/C(=C(/c1ccc(Cl)cc1)c1ccc(OCCN2CCCC2)cc1)c1ccc(Cl)cc1,98.1%
6,CC[C@]12C=CCN3CC[C@@]4(c5cc(NC(=O)CCC(=O)OCc6cn(Cc7ccc(F)cc7)nn6)c(OC)cc5N(C)[C@H]4[C@@](O)(C(=O)OC)[C@@H]1OC(C)=O)[C@@H]32,104%
7,C=C(C)[C@@H]1CC[C@]2(C(=O)O)CC[C@]3(C)[C@H](CC[C@@H]4[C@@]5(C)C[C@@H](Cc6cn(CCO[C@@H]7O[C@H](COC(C)=O)[C@H](OC(C)=O)[C@H](OC(C)=O)[C@H]7OC(C)=O)nn6)[C@H](O)C(C)(C)[C@@H]5CC[C@]43C)[C@@H]12,81.8%
8,C=CCn1c(SCC(=O)Nc2ccc(C(=O)/C=C/c3ccc(Cl)cc3)cc2)nnc1-c1cc(-c2ccc(S(N)(=O)=O)cc2)nc2ccccc12,104%
9,CCOC(=O)C1=NN(c2ccccc2)C(=O)/C1=C\N1C(=O)CC(=O)NC1=S,110%
10,CC12CCC3c4ccccc4CCC3(CO1)C2 (stereo not given),121%
11,O=C1CC(N2C(=O)/C(=C/C(Cl)=C\c3ccc([N+](=O)[O-])cc3)SC2=S)C(=O)N1c1ccc(Cl)cc1 (stereo not given),22.4%
12,CC1(C)c2[nH]c3ccccc3c2C[C@]2(C)[C@H]3CC=C4[C@@H]5C[C@@](C)(C(N)=O)CC[C@]5(C)CC[C@@]4(C)[C@]3(C)CC[C@@H]12,74%
13,CCCCCOc1ccc(C(=O)/C(Br)=C/C(=O)O)cc1,106%
14,CC(C)N1CCN(Cc2ccc3c(NNC(=O)c4ccccc4)nc4cc(F)ccc4n23)CC1,30.8%
15,N#Cc1cccc(NC(=O)c2oc3ccccc3c2-c2cnn(-c3ccccc3)c2)c1,105% [50 µM]
16,Cc1cccc(N2CCN(CC(O)COc3ccc(Cl)cc3)CC2)c1 (stereo not given),115%
17,CCOC(=O)c1c(C)nc2c(c1N)CC(=O)N2Cc1cc(F)cc(Cl)c1,94.5%
18,C[C@@H]1CCC[C@H]1CC(N)C(=O)O (stereo not given in full),106%
19,O=CC1(C2(C=O)c3ccccc3-c3ccccc32)c2ccccc2-c2ccccc21,-63.3% (active)
20,O=C1Nc2ccc(I)cc2C1=O,106%

row,SMILES,growth
1,CN1CCN(c2ccc(NC(=O)c3nc4ccc5[nH]ncc5c4c4c3CCCC4)cc2C(F)(F)F)CC1,-27.9% (active)
2,CN(C)C1CCN(Cc2ccc(NC(=O)c3cncc(C#Cc4cnc(N)c5ncccc45)c3)cc2C(F)(F)F)CC1,64.1%
3,COc1ccc(C/C(C)=C(/c2ccc(OCCN3CCCCC3)cc2)c2ccc(OC(=O)NCc3ccccc3)cc2)cc1,-97.2% (active)
4,COc1ccccc1NC(=O)Cn1cc(CN2CCN(c3ccnc4cc(Cl)ccc34)CC2)nn1,106%
5,N=C(N)c1ccc(-c2ccc(-c3ccc(F)cc3)o2)o1,28.7%
6,CN1C(=O)/C(=C/c2ccc(C(=O)Nc3ncc(Cc4ccc(Cl)cc4)s3)cc2)SC1=S,47.1%
7,CCCCCC(=O)OCC(=O)O[C@@H]1C[C@]2(C(C)C)O[C@@]1(C)[C@@H]1CC[C@@H](C)[C@H]1[C@@H]2OC(=O)/C=C/c1ccccc1,73.4%
8,CC(=O)N(N=Nc1ccccc1)c1cccc2ccccc12,9.87% (active)
9,COc1ccc(/C=C2\C(=O)N=C3N2NC(c2cc(Br)ccc2O)C=C(C)N3c2ccccc2)cc1 (stereo not given),104%
10,CC(C)(C)[Si](C)(C)O[C@H]1C(=O)C=CN2CC=C[C@@H]12,108% [100 µM]
11,C=C1C(=O)O[C@H]2[C@H]1CC/C(COC(=O)CSCCSCC(=O)OC/C1=C/CC[C@@]3(C)O[C@H]3[C@H]3OC(=O)C(=C)[C@@H]3CC1)=C\CC[C@@]1(C)O[C@@H]21,32.3%
12,Brc1ccc2[nH]cc(-c3nonc3-c3c[nH]c4ccccc34)c2c1,44.6%
13,COc1cccc(NC(=O)Cn2cc(CN3CCN(c4ccnc5cc(Cl)ccc45)CC3)nn2)c1,104%
14,CCOc1ccc(NC(=O)CSc2oc(-c3ccccc3)nc2S(=O)(=O)c2ccc(F)cc2)cc1,89.8%
15,O=C1Nc2ccc(Br)cc2/C1=N/c1n[nH]c(=S)s1,106%
16,COc1ccc(C(=O)C2C(c3ccc(OC)cc3)CN(C)C23C(=O)Nc2ccccc23)cc1 (stereo not given),99%
17,Cc1noc(C)c1C(=O)OCc1coc2ccccc2c1=O,27.8%
18,C[C@]12CC[C@@H]3c4ccc(O)c([N+](=O)[O-])c4CC[C@H]3[C@@H]1CCC2=O,117%
19,COc1cccc([C@H]2c3[nH]c4ccccc4c3C[C@H]3C(=O)N(CCCCCCC(=O)NO)CC(=O)N23)c1,76.9%
20,CO/N=C(/C)c1ccc(NC(=O)CSc2nnc(-c3ccncc3)n2-c2ccccc2)cc1,52%
